In PubChem BioAssay (Tox21):
Inconclusive results are not listed. Active and inactive are the calls of the source. Unless noted, the call rests on the fitted dose curve; in most records, active means well fitted curve in the direction sought with a large enough effect in the repeat runs; inconclusive means weak or mixed curves; inactive means no such curve, though single readings can be large; an effect the other way counts as inactive or inconclusive. Where a SMILES comes first, the peptide text is derived from it. [ ]: non-standard residue; d: D form. pGlu = O=C1CC[C@@H](C(=O)O)N1

Experiments:
[1] = molecular target: Peroxisome proliferator-activated receptor gamma (Homo sapiens) (UniProt P37231); test: qHTS assay to identify small molecule agonists of the peroxisome proliferator-activated receptor gamma (PPARg) signaling pathway (AID 743094; active means well fitted activation curve with a large enough effect in the signal ratio in the repeat runs, not every such curve was filed as active; the % refers to the signal ratio)
Method in brief: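 Beta-lactamase FRET fluorescence was the read-out after a 1 h room-temperature substrate step, following 17 h compound treatment at 37C of HEK293H cells expressing a UAS-driven bla reporter responsive to PPARg.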

[2] = molecular target: Peroxisome proliferator-activated receptor gamma (Homo sapiens) (UniProt P37231); test: qHTS assay to identify small molecule antagonists of the peroxisome proliferator-activated receptor gamma (PPARg) signaling pathway (AID 743191; calls by dose curve; further: series mostly up to about 63 µM; nearly all actives have a fitted effect of over 30% in size)
Method in brief: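 GeneBLAzer PPARg UAS-bla HEK293H cells carrying a UAS-driven beta-lactamase reporter were plated at 3000 cells/well, preincubated 5 h at 37C, then given compound for 17 h at 37C; LiveBLAzer B/G FRET substrate was read after 1 h at room temperature.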

[3] = qHTS assay to identify small molecule antagonists of the peroxisome proliferator-activated receptor gamma (PPARg) signaling pathway - cell viability counter screen (AID 743194); further: nearly all actives have a fitted effect of over 55% in size
Method in brief: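 PPARg-UAS-bla HEK293H cells were plated, rested 5 h at 37 C, then treated with compounds plus rosiglitazone (50 nM final) for 17 h at 37 C; viability was then read by CellTiter-Glo luminescence after 30 min at room temperature.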

[4] = qHTS assay for small molecule agonists of the antioxidant response element (ARE) signaling pathway - cell viability counter screen (AID 743203; calls by dose curve; further: nearly all actives have a fitted effect of over 55% in size)
Method in brief: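 HepG2 cells carrying ARE-driven beta-lactamase; 2,000 cells/well; 5 hrs plating; compound pinned from DMSO; 16 hrs 37C/5% CO2; CellTiter-Glo added; 30 min RT; luminescence.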

[5] = qHTS assay for small molecule activators of the heat shock response signaling pathway - cell viability counter screen (AID 743209); further: nearly all actives have a fitted effect of over 50% in size
Method in brief: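 Luminescence from CellTiter-Glo, added after the beta-lactamase FRET read, gave the viability signal. Cells were HSE-bla HeLa treated with DMSO-dissolved compounds for 5 h at 37 C following overnight plating.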

[6] = qHTS assay for small molecule activators of the heat shock response signaling pathway (AID 743210; active means well fitted activation curve with a large enough effect in the signal ratio in the repeat runs, with a control signal flat, not every such curve was filed as active; the % refers to the signal ratio;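 further: HeLa cells with beta-lactamase reporter driven by heat shock elements; series mostly up to about 63 µM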)
Method in brief: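 Reporter gene assay: HeLa cells stably bearing an HSE-bla construct, compound treatment 5 h at 37 C, LiveBLAzer substrate 2.5 h at RT, fluorescence intensity.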

[7] = qHTS assay to identify small molecule agonists of the peroxisome proliferator-activated receptor delta (PPARd) signaling pathway - cell viability counter screen (AID 743211); further: nearly all actives have a fitted effect of over 55% in size
Method in brief: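 qHTS cell viability: PPARd-bla HEK293H; 17 h cpd, 37C; CellTiter-Glo, luminescence at 30 min RT.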

[8] = molecular target: Peroxisome proliferator-activated receptor delta (Homo sapiens) (UniProt Q03181); test: qHTS assay to identify small molecule agonists of the peroxisome proliferator-activated receptor delta (PPARd) signaling pathway (AID 743212; calls by dose curve)
Method in brief: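 A PPARd-bla HEK293H line with beta-lactamase under an Upstream Activator Sequence is treated with compounds at 37 C. Substrate loading for 2 h at room temperature precedes the fluorescence measurement.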

[9] = qHTS assay to identify small molecule antagonists of the peroxisome proliferator-activated receptor delta (PPARd) signaling pathway - cell viability counter screen (AID 743213); further: nearly all actives have a fitted effect of over 50% in size
Method in brief: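 Same-well viability: cells pre-incubated 5 h, dosed with compound plus 300 nM L165041, kept 17 h at 37 C, FRET substrate 2 h RT, then CellTiter-Glo 30 min RT and luminescence.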

[10] = molecular target: Peroxisome proliferator-activated receptor delta (Homo sapiens) (UniProt Q03181); test: qHTS assay to identify small molecule antagonists of the peroxisome proliferator-activated receptor delta (PPARd) signaling pathway (AID 743215; active means well fitted inhibition curve with a large enough effect in the signal ratio in the repeat runs, not every such curve was filed as active; the % refers to the signal ratio;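 further: cells stimulated with agonist L165041 at 300 nM final during compound exposure; series mostly up to about 62 µM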)
Method in brief: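 Read-out is beta-lactamase FRET fluorescence, measured 2 h after substrate addition at room temperature. Beforehand, UAS-bla HEK293H cells carrying the PPARd reporter were exposed to compounds with L165041 at 300 nM final for 17 h at 37 C.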

[11] = qHTS assay to identify small molecule antagonists of the farnesoid-X-receptor (FXR) signaling pathway - cell viability counter screen (AID 743221; active means well fitted cell-killing curve with a large enough effect in the repeat runs, not every such curve was filed as active; further: nearly all actives have a fitted effect of over 50% in size)
Method in brief: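 After a 5 h settling period, FXR-bla HEK 293T cells receive compound and chenodeoxycholic acid (50 uM final) and incubate 16 h at 37 C; CellTiter-Glo luminescence, read after 30 min at room temperature, reports cell viability.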

[12] = qHTS assay for small molecule agonists of the antioxidant response element (ARE) signaling pathway (AID 743202; active means well fitted activation curve with a large enough effect in the signal ratio in the repeat runs, not every such curve was filed as active; the % refers to the signal ratio)
Method in brief: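 Compounds delivered in DMSO to ARE-bla HepG2 cells (2,000 cells/well, pre-incubated 5 h) and left 16 h at 37 C. LiveBLAzer B/G FRET substrate then added for 2 h at RT before fluorescence reading.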

[13] = molecular target: Bile acid receptor (Homo sapiens) (UniProt Q96RI1); test: qHTS assay to identify small molecule antagonists of the farnesoid-X-receptor (FXR) signaling pathway (AID 743217; active means well fitted inhibition curve with a large enough effect in the signal ratio in the repeat runs, not every such curve was filed as active; the % refers to the signal ratio)
Method in brief: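 HEK 293T FXR-UAS-bla, 5000 cells/well; compound + CDCA 50 uM final; 16 h, 37 °C; B/G FRET substrate 2 h RT; fluorescence.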

[14] = molecular target: Vitamin D3 receptor (Homo sapiens) (UniProt P11473); test: qHTS assay to identify small molecule agonists of the vitamin D receptor (VDR) signaling pathway (AID 743222; calls by dose curve)
Method in brief: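 VDR-bla cells, 2,000/well; 4 h preincubation 37C; cpd (DMSO) 16 h; LiveBLAzer B/G substrate 2 h RT; fluorescence intensity read.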

[15] = molecular target: Vitamin D3 receptor (Homo sapiens) (UniProt P11473); test: qHTS assay to identify small molecule antagonists of the vitamin D receptor (VDR) signaling pathway (AID 743223; active means well fitted inhibition curve with a large enough effect in the signal ratio in the repeat runs, not every such curve was filed as active; the % refers to the signal ratio)
Method in brief: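 Reporter line VDR-bla; stimulus 1alpha,25-(OH)2 vitamin D3, 3 nM final; compound co-addition, 16 h 37C/5% CO2; LiveBLAzer B/G substrate 2 h RT; fluorescence intensity.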

[16] = qHTS assay to identify aromatase inhibitors - cell viability counter screen (AID 743084);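 further: cells stimulated with testosterone during compound exposure; nearly all actives have a fitted effect of over 55% in size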
[17] = qHTS assay to identify small molecule agonists of the farnesoid-X-receptor (FXR) signaling pathway - cell viability counter screen (AID 743218); further: nearly all actives have a fitted effect of over 45% in size
Method in brief: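 HEK 293T FXR-bla cells; 5 h pre-incubation, 16 h compound exposure at 37 C; LiveBLAzer substrate 2 h RT, then CellTiter-Glo 30 min RT, luminescence.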

[18] = molecular target: Bile acid receptor (Homo sapiens) (UniProt Q96RI1); test: qHTS assay to identify small molecule agonists of the farnesoid-X-receptor (FXR) signaling pathway (AID 743220; active means well fitted activation curve with a large enough effect in the signal ratio in the repeat runs, not every such curve was filed as active; the % refers to the signal ratio)
Method in brief: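 Beta-lactamase reporter under UAS control in GeneBLAzer FXR HEK 293T cells (5000/well) measured with LiveBLAzer FRET substrate after 2 h at room temperature. Compound exposure lasted 16 h at 37C.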

[19] = qHTS assay to identify small molecule that activate the aryl hydrocarbon receptor (AhR) signaling pathway - cell viability counter screen (AID 743086);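 further: HepG2 liver cells carrying the AhR DRE luciferase reporter; series mostly up to about 70 µM; nearly all actives have a fitted effect of over 45% in size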
Method in brief: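 HepG2-AhR-luc (HG2L7.5c1) cells, 4000/well, were preincubated 5 h at 37C, exposed to compound in qHTS format for 24 hr at 37C, then given CellTiter-Fluor for 30 min; viability was read as fluorescence in the reporter wells.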

[20] = molecular target: Aryl hydrocarbon receptor (Homo sapiens) (UniProt P35869); test: qHTS assay to identify small molecule that activate the aryl hydrocarbon receptor (AhR) signaling pathway (AID 743085);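 further: HG2L7.5c1 human HepG2 liver cells with stably integrated DRE-driven firefly reporter; series mostly up to about 70 µM; nearly all actives have a fitted effect of over 15% in size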
Method in brief: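 AhR agonist activity is inferred from enhanced light output of a DRE-controlled firefly luciferase reporter in HepG2 cells, measured with ONE-Glo following 24 h treatment at 37C.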
On the % scale 0 is the no-effect control and ±100 the full control effect.

Chain of Bile acid receptor (Homo sapiens) (Q96RI1 whole entry, looked up): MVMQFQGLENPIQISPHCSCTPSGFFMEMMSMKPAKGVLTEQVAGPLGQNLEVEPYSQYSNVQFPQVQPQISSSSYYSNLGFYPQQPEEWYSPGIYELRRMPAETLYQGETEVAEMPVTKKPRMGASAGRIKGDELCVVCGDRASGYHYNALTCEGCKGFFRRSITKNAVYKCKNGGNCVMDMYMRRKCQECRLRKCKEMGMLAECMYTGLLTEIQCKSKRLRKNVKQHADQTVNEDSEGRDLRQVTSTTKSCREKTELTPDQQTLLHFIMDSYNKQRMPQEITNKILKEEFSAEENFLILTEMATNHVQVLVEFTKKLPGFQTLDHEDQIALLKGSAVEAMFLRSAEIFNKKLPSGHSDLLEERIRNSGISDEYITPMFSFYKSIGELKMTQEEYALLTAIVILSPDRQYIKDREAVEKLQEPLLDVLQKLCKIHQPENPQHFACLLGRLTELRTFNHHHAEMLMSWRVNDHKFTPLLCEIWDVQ
Chain of Vitamin D3 receptor (Homo sapiens) (P11473 whole entry, looked up): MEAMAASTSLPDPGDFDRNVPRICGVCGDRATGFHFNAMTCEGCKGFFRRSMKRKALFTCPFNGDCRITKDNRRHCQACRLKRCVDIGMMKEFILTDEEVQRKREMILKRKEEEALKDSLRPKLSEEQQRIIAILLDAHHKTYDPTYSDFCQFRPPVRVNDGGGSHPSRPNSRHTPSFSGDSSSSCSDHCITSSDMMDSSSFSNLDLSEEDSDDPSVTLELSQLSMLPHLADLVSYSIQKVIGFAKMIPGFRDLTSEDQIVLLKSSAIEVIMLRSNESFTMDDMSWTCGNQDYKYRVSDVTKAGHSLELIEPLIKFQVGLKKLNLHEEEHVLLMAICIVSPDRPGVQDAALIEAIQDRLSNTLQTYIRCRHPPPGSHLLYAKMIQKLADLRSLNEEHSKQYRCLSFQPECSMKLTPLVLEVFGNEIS
Chain of Peroxisome proliferator-activated receptor delta (Homo sapiens) (Q03181 whole entry, looked up): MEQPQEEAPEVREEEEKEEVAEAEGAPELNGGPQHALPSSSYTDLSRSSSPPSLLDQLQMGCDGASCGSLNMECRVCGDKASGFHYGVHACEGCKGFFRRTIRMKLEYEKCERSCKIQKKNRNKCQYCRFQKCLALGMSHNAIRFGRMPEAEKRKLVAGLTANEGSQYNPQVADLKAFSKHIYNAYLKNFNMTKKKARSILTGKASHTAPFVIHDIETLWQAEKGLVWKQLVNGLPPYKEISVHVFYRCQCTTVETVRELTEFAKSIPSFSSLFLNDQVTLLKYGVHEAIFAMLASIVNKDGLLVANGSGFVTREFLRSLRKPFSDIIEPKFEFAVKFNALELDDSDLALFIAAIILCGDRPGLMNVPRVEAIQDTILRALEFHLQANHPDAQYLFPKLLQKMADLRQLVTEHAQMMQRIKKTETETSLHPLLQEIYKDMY
Chain of Peroxisome proliferator-activated receptor gamma (Homo sapiens) (P37231 whole entry, looked up): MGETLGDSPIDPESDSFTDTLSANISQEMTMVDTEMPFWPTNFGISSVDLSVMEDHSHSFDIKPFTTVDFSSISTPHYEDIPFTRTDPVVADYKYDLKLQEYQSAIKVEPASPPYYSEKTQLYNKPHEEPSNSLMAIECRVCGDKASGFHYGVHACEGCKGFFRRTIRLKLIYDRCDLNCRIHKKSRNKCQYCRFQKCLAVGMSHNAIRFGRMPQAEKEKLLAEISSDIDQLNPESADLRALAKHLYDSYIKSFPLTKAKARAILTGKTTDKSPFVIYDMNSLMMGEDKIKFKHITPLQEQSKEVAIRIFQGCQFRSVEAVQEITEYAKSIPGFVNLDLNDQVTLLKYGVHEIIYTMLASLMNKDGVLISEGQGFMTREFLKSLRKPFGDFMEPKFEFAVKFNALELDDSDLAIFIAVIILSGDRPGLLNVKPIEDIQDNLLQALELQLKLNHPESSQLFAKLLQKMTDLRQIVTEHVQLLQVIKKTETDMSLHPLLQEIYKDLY
Chain of Aryl hydrocarbon receptor (Homo sapiens) (P35869 whole entry, looked up): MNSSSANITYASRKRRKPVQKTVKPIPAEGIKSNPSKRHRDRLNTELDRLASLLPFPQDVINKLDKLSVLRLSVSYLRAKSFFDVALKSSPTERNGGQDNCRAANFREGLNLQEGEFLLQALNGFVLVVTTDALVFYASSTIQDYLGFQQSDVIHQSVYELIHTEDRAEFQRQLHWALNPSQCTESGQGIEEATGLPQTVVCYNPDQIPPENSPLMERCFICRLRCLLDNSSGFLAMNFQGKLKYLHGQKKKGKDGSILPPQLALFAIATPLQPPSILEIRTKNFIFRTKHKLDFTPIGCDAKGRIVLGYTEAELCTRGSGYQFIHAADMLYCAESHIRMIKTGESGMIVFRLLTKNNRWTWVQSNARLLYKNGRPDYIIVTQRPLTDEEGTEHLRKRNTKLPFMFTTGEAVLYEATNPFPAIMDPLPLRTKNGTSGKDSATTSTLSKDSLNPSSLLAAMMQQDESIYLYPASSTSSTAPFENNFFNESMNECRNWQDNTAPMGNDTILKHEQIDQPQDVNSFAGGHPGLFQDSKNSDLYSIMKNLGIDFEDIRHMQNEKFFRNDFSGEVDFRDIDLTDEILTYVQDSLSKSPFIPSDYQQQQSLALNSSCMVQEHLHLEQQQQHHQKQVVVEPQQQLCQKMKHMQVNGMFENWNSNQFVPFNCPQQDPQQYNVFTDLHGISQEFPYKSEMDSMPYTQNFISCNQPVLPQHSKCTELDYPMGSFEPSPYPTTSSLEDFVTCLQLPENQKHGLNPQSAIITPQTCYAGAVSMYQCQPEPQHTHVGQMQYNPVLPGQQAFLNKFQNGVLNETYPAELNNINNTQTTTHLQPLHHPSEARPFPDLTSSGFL

O=S(=O)(O)c1cccc2ccccc12
inactive: Potency [1] | Potency [2] | outcome [3] | outcome [4] | outcome [5] | outcome [6] | outcome [7] | outcome [8] | outcome [9] | outcome [10] | outcome [11]

C=C(C)C(=O)OCC(O)CO (stereo unspecified)
inactive: Potency [2] | outcome [3] | Potency [12] | outcome [4] | outcome [5] | outcome [6] | outcome [7] | outcome [8] | outcome [9] | outcome [10] | outcome [13] | outcome [11] | outcome [14] | outcome [15]

CC(C)C[C@@H](N)C(=O)O
inactive: Potency [16] | Potency [1] | Potency [12] | outcome [4] | outcome [5] | outcome [6] | outcome [7] | outcome [8] | outcome [9] | outcome [10] | outcome [13] | outcome [11] | outcome [14] | outcome [15]

Cc1coc2ccccc2c1=O
inactive: Potency [2] | outcome [3] | Potency [12] | outcome [4] | outcome [5] | outcome [6] | outcome [7] | outcome [8] | outcome [9] | outcome [13] | outcome [11] | outcome [14]

Cc1nc(C2CCCCC2)c(-c2ccc(S(N)(=O)=O)c(F)c2)o1
inactive: outcome [3] | outcome [4] | outcome [5] | outcome [7] | outcome [9] | outcome [13] | outcome [17] | outcome [18] | outcome [11] | outcome [14]

CCCC(=O)O[C@]1(C(=O)CC)CC[C@H]2[C@@H]3CCC4=CC(=O)CC[C@]4(C)[C@H]3[C@@H](O)C[C@@]21C
inactive: outcome [3] | outcome [4] | outcome [6] | outcome [9] | outcome [10] | outcome [11]

COCCOCC(OC)OC
inactive: Potency [2] | outcome [3] | Potency [12] | outcome [4] | outcome [5] | outcome [6] | outcome [7] | outcome [8] | outcome [9] | outcome [13] | outcome [17] | outcome [18] | outcome [11] | outcome [14]

NC(=O)N1c2ccccc2CC(=O)c2ccccc21
inactive: Potency [19] | outcome [3] | Potency [12] | outcome [4] | outcome [5] | outcome [6] | outcome [7] | outcome [8] | outcome [9] | outcome [10] | outcome [17] | outcome [11] | outcome [14]

Clc1cc(Cl)c(Cl)nc1Cl
inactive: Potency [19] | Potency [1] | Potency [2] | outcome [3] | Potency [12] | outcome [4] | outcome [5] | outcome [6] | outcome [7] | outcome [9] | outcome [10] | outcome [13] | outcome [17] | outcome [11] | outcome [14] | outcome [15]

NC(=O)NC1N=C([O][Al])NC1=O (stereo unspecified)
inactive: Potency [2] | outcome [3] | outcome [4] | outcome [7] | outcome [9] | outcome [13] | outcome [17] | outcome [18] | outcome [11]

CCNC(=O)[C@@H]1CCCN1C(=O)[C@H](CCCN=C(N)N)NC(=O)[C@H](CC(C)C)NC(=O)CNC(=O)[C@H](Cc1ccc(O)cc1)NC(=O)[C@H](CO)NC(=O)[C@H](Cc1c[nH]c2ccccc12)NC(=O)[C@H](Cc1cnc[nH]1)NC(=O)[C@@H]1CCC(=O)N1 ([pGlu]HWSYGLRP-NHEt)
inactive: Potency [2] | outcome [3] | Potency [12] | outcome [4] | outcome [5] | outcome [6] | outcome [7] | outcome [8] | outcome [9] | outcome [10] | outcome [17] | outcome [11] | outcome [14] | outcome [15]

Cc1cc(C)c(N=Nc2c(O)c(S(=O)(=O)O)cc3cc(S(=O)(=O)O)ccc23)cc1C
inactive: activation [20] -3.38% [at 8.47 µM] | viability change, negative = cytotoxic [19] -19.3% [at 8.47 µM] | activation [1] -9.42% [at 7.08 µM] | activity change, negative = cytotoxicity [3] -10.4% [at 5.95 µM] | activation [12] -8.59% [at 8.36 µM] | viability change, negative = cytotoxic [4] -2.33% [at 8.36 µM] | activity change, negative = cytotoxicity [5] -2.28% [at 5.95 µM] | activation [6] -0.565% [at 5.95 µM] | activity change, negative = cytotoxicity [7] -0.611% [at 5.95 µM] | activation [8] 6.93% [at 5.95 µM] | ratio activity, negative = inhibition [10] 0.853% [at 6.26 µM] | viability change, negative = cytotoxic [17] 0.0024% [at 5.95 µM] | activity change, negative = cytotoxicity [11] 0.502% [at 5.95 µM] | activation [14] 0.83% [at 6.01 µM]

NC(=O)N[C@@H](CCC(=O)O)C(=O)O
inactive: Potency [19] | outcome [3] | Potency [12] | outcome [4] | outcome [5] | outcome [6] | outcome [7] | outcome [8] | outcome [9] | outcome [10] | outcome [13] | outcome [17] | outcome [18] | outcome [11] | outcome [14] | outcome [15]

CN(C)CCCCCCN(C)C
inactive: outcome [3] | Potency [12] | outcome [4] | outcome [5] | outcome [7] | outcome [13] | outcome [17] | outcome [11] | outcome [14]

C=CN1CCCCCC1=O
inactive: Potency [19] | outcome [3] | Potency [12] | outcome [4] | outcome [5] | outcome [8] | outcome [9] | outcome [10] | outcome [17] | outcome [11] | outcome [14]

O=C(O)CCCC[P+](c1ccccc1)(c1ccccc1)c1ccccc1
inactive: Potency [2] | outcome [3] | Potency [12] | outcome [4] | outcome [5] | outcome [6] | outcome [7] | outcome [8] | outcome [9] | outcome [17] | outcome [11] | outcome [14]

O=C1NC(=O)C2CC=CCC12 (stereo unspecified)
inactive: Potency [12] | outcome [4] | outcome [5] | outcome [6] | outcome [7] | outcome [9] | outcome [13] | outcome [18] | outcome [11] | outcome [14] | outcome [15]

CC1=NN(c2cccc(S(=O)(=O)O)c2)C(=O)C1
inactive: Potency [16] | Potency [2] | outcome [3] | outcome [4] | outcome [5] | outcome [6] | outcome [7] | outcome [8] | outcome [9] | outcome [11] | outcome [14] | outcome [15]

Cc1ncc(COP(=O)(O)O)c(C=O)c1O
inactive: Potency [19] | Potency [1] | Potency [2] | outcome [3] | outcome [4] | outcome [7] | outcome [8] | outcome [9] | outcome [17] | outcome [11] | outcome [14] | outcome [15]

CCN(C=O)CC
inactive: Potency [19] | outcome [3] | outcome [4] | outcome [5] | outcome [6] | outcome [7] | outcome [9] | outcome [13] | outcome [17] | outcome [11] | outcome [15]
